About 83,000 compounds went through this panel and 20% of them were active in at least one assay; those are over-represented in the sample as a whole.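 Interpretation: 100, growth as untreated; towards 0, rising growth inhibition; 0, no net growth; 0 to -100, cell death. Compounds scoring below 10 were considered active.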 Values without a mark were called inactive. Calls of active or inactive are those of the source.

Common to all, as to test: NCI-60 one-dose screen, 48 h (100 = growth as untreated, 0 = no growth, -100 = all killed)
In assay [1] the test system is K-562 leukemia. To be noted: 10 µM unless noted.
Assay [2] has as its system MALME-3M melanoma. The settings on record: 10 µM unless noted.
Assay [3] concerns MDA-MB-231 breast. The settings on record: 10 µM unless noted.
Assay [4] deals with RXF 393 renal. The settings on record: 10 µM unless noted.
Assay [5] relates to SF-268 CNS. To be noted: 10 µM unless noted.
Assay [6] concerns SF-295 CNS. The settings on record: 10 µM unless noted.
Assay [7] concerns SF-539 CNS. The settings on record: 10 µM unless noted.
Assay [8] has as its system UACC-257 melanoma. The settings on record: 10 µM unless noted.
Assay [9] concerns M14 melanoma. To be noted: 10 µM unless noted.
Assay [10] deals with HCT-15 colon. The settings on record: 10 µM unless noted.
The subject of assay [11] is HT29 colon. To be noted: 10 µM unless noted.
Assay [12] deals with SNB-75 CNS. To be noted: 10 µM unless noted.
The test system of assay [13] is SNB-19 CNS. The settings on record: 10 µM unless noted.
The test system of assay [14] is U251 CNS. To be noted: 10 µM unless noted.
Assay [15] has as its system PC-3 prostate. To be noted: 10 µM unless noted.
Assay [16] concerns SK-MEL-5 melanoma. The settings on record: 10 µM unless noted.
Assay [17] relates to UACC-62 melanoma. To be noted: 10 µM unless noted.
In assay [18] the test system is LOX IMVI melanoma. To be noted: 10 µM unless noted.
The subject of assay [19] is SK-MEL-28 melanoma. To be noted: 10 µM.
Assay [20] relates to SK-MEL-2 melanoma. To be noted: 10 µM unless noted.

`COc1cc(/C=C/C(=O)c2c(C)nc3ccccc3c2/C=C/c2ccccc2)cc(OC)c1OC`: the growth is 6.02% (active) in assay [1]; 36.3% in [2]; -0.432% (active) in assay [3]; -17.2% (active) in [4]; 25.9% in assay [5]; 29.8% in [6]. Moreover, the growth was 1.35% (active) in [7]; 42.1% in [8]; -6.24% (active) in assay [9]; -6.23% (active) in [10]; -1.3% (active) in assay [11]; 14.2% in assay [12]. Besides, the growth in assay [13] is 1.12% (active); in [14] it was -14.1% (active); in assay [15] it was 20.5%; in assay [16] it was 8.08% (active); in assay [17], 10.5%; in assay [18], -86.7% (active). For the same compound, the growth in [19] is 1.27% (active); in [20] it was -6.78% (active).
On to `Cc1sc2ncn(CC(=O)Nc3ccc(S(N)(=O)=O)cc3)c(=O)c2c1C`, for which the growth was 103% in assay [1]; 102% in [2]; 102% in assay [3]; 114% in [4]; 97.9% in assay [5]; 104% in assay [6]. For the same compound, the growth in assay [7] is 96%; in assay [8] it was 97.7%; in assay [9], 114%; in [10], 102%; in assay [11], 107%; in [12], 86.1%. The growth in [13] is 98.5%; in assay [14], 100%; in assay [15] it was 101%; in assay [16], 99.3%; in [17], 96.5%; in assay [18] it was 99%. Also, the figures for the growth in assay [19] and in [20] were 110% and 106%, respectively.
For `COc1ccc(CCN2CCC(CN(C)Cc3cnn(-c4ccccc4)c3)CC2)cc1`, the growth was 10.4% in assay [1]; 18.4% in assay [2]; 21.6% in [3]; 35% in assay [4]; 21% in assay [5]; 47.5% in assay [6]. The growth in assay [7] is 19.7%; in assay [8] it was 19.1%; in [9] it was -19.2% (active); in assay [10], 26.2%; in [11] it was 33.5%; in [12], 59.9%. Besides, the growth in [13] was 29.4%; in [14], 9.09% (active); in assay [15], 34%; in assay [16] it was 18.9%; in assay [17], -14.2% (active); in [18] it was 2.01% (active). For the same compound, the growth was 33.4% in [19] and 37.3% in assay [20].
For `CCOC(=O)c1cnc2c(C)cccc2c1Nc1ccc(C(C)=O)cc1`, the growth is -21.5% (active) in [1]; -81% (active) in assay [2]; 11.2% in [3]; -54.5% (active) in assay [4]; 43.5% in assay [5]; -82.2% (active) in assay [6]. The growth in assay [7] is -44.9% (active); in assay [8] it was -58.4% (active); in assay [9], -67.6% (active); in assay [10], 0.0229% (active); in assay [11], -67.4% (active); in [12], 32.4%. In addition, the growth in assay [13] is 40.6%; in assay [14], -81.3% (active); in assay [15], 12.4%; in assay [16], -91.8% (active); in assay [17], 12.3%; in assay [18], -88.5% (active). Further, the growth was -93% (active) in [19] and -76.2% (active) in [20].
`CN1C(=O)N(C)C2(c3ccccc3)OC(=S)NC12c1ccccc1` (stereo not given): the growth was 92.3% in assay [1]; 97% in assay [2]; 110% in assay [3]; 114% in assay [4]; 88.9% in [5]; 93.3% in [6]. Further, the growth is 92.5% in [7]; 94.7% in assay [8]; 95.7% in [9]; 100% in assay [10]; 89.1% in [11]; 87.6% in assay [12]. Besides, the growth in assay [13] was 98.4%; in [14] it was 98.7%; in assay [15], 92.4%; in assay [16], 104%; in [17] it was 92.5%; in [18], 98.7%. The growth in assay [19] and in [20] was 102% in each case.
For `NCCNc1nc2ccccc2c2c(=O)c3cc(F)cc(Cl)c3sc12`, the growth is -62.7% (active) in assay [1]; 89.6% in [2]; -79.2% (active) in [3]; 67% in assay [4]; -42.4% (active) in [5]; 98.2% in [6]. Also, the growth in [7] is 58.6%; in [8], 103%; in assay [9], -76.6% (active); in assay [10] it was -83.4% (active); in assay [11] it was -64.3% (active); in assay [12], 44.6%. For the same compound, the growth in assay [13] is 81.4%; in assay [14] it was -84.3% (active); in assay [15] it was -70.4% (active); in [16] it was 85.5%; in [17], 44.8%; in assay [18], -92.1% (active). For the same compound, the growth is -89.8% (active) in assay [19] and 99.1% in [20].
For `CNCCNc1nc2ccccc2c2c(=O)c3cccc(OC)c3sc12`, the growth in assay [1] is -39% (active); in assay [2], 59.6%; in [3], 13.8%; in assay [4], 41.5%; in assay [5], 37.8%; in [6], 52.6%. The growth was 34.9% in assay [7]; 64% in assay [8]; -71.3% (active) in [9]; -39.9% (active) in assay [10]; -17.5% (active) in [11]; 26.2% in assay [12]. For the same compound, the growth in assay [13] is 42%; in assay [14] it was -45.2% (active); in assay [15], 26.1%; in assay [16], 57.9%; in assay [17] it was 44.4%; in [18] it was 12.2%. Besides, the growth in [19] was 62.3%; in assay [20], 73.1%.
For `CCn1c(SCC(=O)Nc2cc(C(F)(F)F)ccc2Cl)nc2ccccc2c1=O`, the growth is -46.2% (active) in assay [1]; -15.6% (active) in assay [2]; -25.6% (active) in assay [3]; 44.4% in [4]; 32.6% in assay [5]; 67.3% in assay [6]. Further, the growth in assay [7] is 69.1%; in [8], -32% (active); in [9] it was -67% (active); in assay [10] it was 36.7%; in assay [11] it was 15.7%; in assay [12], 13.4%. The growth was 93.5% in assay [13]; 47.9% in assay [14]; 17.5% in [15]; 25.7% in [16]; -79.1% (active) in [17]; -7.15% (active) in assay [18]. Besides, the figures for the growth in [19] and in assay [20] were -28.6% (active) and 87.3%, respectively.

The values are drawn from PubChem BioAssay (NCI).
